# Screening results deposited in PubChem BioAssay by several laboratories.
# The list is not random: actives were taken first. Their share in the collection is about 1.9%.
# Efa HMGR inh: E. faecalis class II HMG-CoA reductase inhibition | purified E. faecalis HMGR, NADPH absorbance 340 nm kinetic | inhibition, % at 10 µM | 190,000 compounds, 0.41% hits | AID 1066;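 active means inhibition above a set limit, the median over all tested compounds plus 3 SD, cut at about 9.5% in these data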;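 further: enzyme runs in reverse so mevalonate oxidation gives rising NADPH absorbance; 0% = complete reaction with DMSO and 100% = background rate lacking mevalonate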
# dFosB activator: enhances mouse delta FosB homodimer DNA binding; P13346; purified delta FosB, TAMRA-CDK5 oligo fluorescence polarization; percent of positive-control signal above neutral wells; activation, % at 25 µM; 340,000 compounds, 0.99% hits;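 active means mean activation above about 17%, with every replicate also reaching it, limit read from the data, passing the limit was not always enough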
# 14-3-3 Bad PPI: disrupts binding of bovine 14-3-3 zeta to phospho-Bad peptide; P63103; TR-FRET 14-3-3zeta/Dy647-pBad peptide displacement, 1 h; inhibition, % at 21.7 µM; 220,000 compounds, 0.71% hits; AID 781;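 active means inhibition above about 70%, limit read from the data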;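 further: 0% = full 14-3-3 plus peptide FRET controls and 100% = background without 14-3-3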
# p47phox inh: blocks human p47phox regulatory protein of NADPH oxidases; P14598; p47phox/p22phox peptide binding, fluorescence polarization, 2 h; 220,000 compounds, 0.53% hits; inhibition, % at 24.7 µM;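 active means inhibition above about 30%, limit read from the data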;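 further: 0% = p47phox with labelled peptide and 100% = labelled peptide alone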
# Target sequence (P14598 whole entry, looked up): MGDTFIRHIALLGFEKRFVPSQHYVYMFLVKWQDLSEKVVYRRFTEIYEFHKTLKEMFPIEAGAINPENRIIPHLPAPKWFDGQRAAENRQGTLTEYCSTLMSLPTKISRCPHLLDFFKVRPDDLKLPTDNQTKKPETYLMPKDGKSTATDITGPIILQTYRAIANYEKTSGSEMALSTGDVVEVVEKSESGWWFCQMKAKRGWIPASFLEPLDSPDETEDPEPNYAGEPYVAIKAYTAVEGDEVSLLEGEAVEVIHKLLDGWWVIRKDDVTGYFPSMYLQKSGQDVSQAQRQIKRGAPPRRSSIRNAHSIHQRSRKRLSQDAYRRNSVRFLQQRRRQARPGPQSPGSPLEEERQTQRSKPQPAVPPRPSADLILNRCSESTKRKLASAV
# An asterisk follows results filed as active; / = no result given; [ ] = dose if it differs, or a comment.
SMILES,Efa HMGR inh,dFosB activator,14-3-3 Bad PPI,p47phox inh
CC(C)C(=O)Nc1nc2cc3c(cc2s1)OCCO3,/,-8,4,-17
CC1CCN(C(C)C(=O)Nc2ccccc2-c2ccccc2)CC1 (stereo not drawn),-2,1,85*,-2
CCOC(=O)c1cc(-c2ccc(F)cc2)n(CC(=O)NCc2cccnc2)c1C,6,0,-10,-2
COC(=O)C1=C(C)Nc2c(c(=O)n(C)c(=O)n2C)C1c1cccnc1 (stereo not drawn),13*,-3,5,11
Cc1cc(Cl)ccc1OCC(=O)NCC(c1cccs1)N1CCOCC1 (stereo not drawn),/,5,/,/
CN1C(=O)N(C)C2(c3ccccc3)N(C)C(=O)NC12c1ccccc1 (stereo not drawn),1,3,5,49*
CCN(CC)CCOC(=O)c1ccc(N/C=C(/C#N)c2nc(-c3cc4ccccc4oc3=O)cs2)cc1,/,39*,/,/
CCOC(=O)c1c(C)[nH]c(C(=O)C(C)OC(=O)c2cnc(C)cn2)c1C (stereo not drawn),/,-6,/,/
CN1CCN(CCCC(=O)c2ccc(F)cc2)CC1,0,0,86*,64*
S=c1nc(Cc2ccccc2)[nH]c2ccccc12,/,-3,/,/
Cc1cc(C)cc(OCC(=O)Nc2ccc(N3CCCC3)cc2)c1,-3,65*,100*[fluorescence artefact?],29
O=C(c1cc2n(n1)C(C(F)(F)F)CC(c1ccco1)N2)N1CCc2ccccc2C1 (stereo not drawn),-3,6,-2,-18
Cc1nn(-c2ccccc2)c(Cl)c1C(=O)N1CCN(c2ncnc3c2cnn3-c2ccccc2)CC1,-4,0,-6,1
CCn1c(C)c(C2=CCN(S(=O)(=O)c3ccc(C)cc3)CC2)c2ccccc21,4,14,-10,-154
CCN1CCN(CCNC(=O)c2ccc3c(c2)N(Cc2ccc(F)cc2)C(=O)/C(=C/c2ccccc2)S3)CC1,-4,-422,52,62*
Cc1ccc2[nH]c(=O)c(C(c3nnnn3C3CCCC3)N3CCCc4ccccc43)cc2c1 (stereo not drawn),5,-4,-11,-8
COc1ccccc1C1CCCN1Cc1nc(-c2cc3c(cc2Cl)OCO3)oc1C (stereo not drawn),-1,-7,5,-28
CCN1CCN(c2ccc(NC(=O)c3ccco3)cc2Cl)CC1,/,5,/,/
O=C(NCc1ccc(F)cc1)c1cc2sccc2n1Cc1ccc(F)cc1,-2,/,-10,-20
CCOc1ccc(NC(=O)COC(=O)c2ccc(S(=O)(=O)N3CCOCC3)cc2)cc1,/,10,/,/
Cc1c(N)cc(N)cc1C(=O)O,/,1,84*,-1
CCC(C)N=C1Sc2nc3ccc(C)cc3cc2CN1CCOC (stereo not drawn),9.6*,-2,21,4
COc1ccc(-n2c3c(cc(C(=O)N4CCCCC4)c2=O)C(=O)CC(C)(C)C3)cc1,-4,0,5,-8
CCCCC(=NCCc1c(C)[nH]c2ccc(OC)cc12)C1=C(O)CC(c2ccccc2)CC1=O (stereo not drawn),5,-2,-9,-8
CCc1cc(CNC(=O)CC2C(=O)NCCN2Cc2c(F)cccc2Cl)on1 (stereo not drawn),-3,-5,-7,91*
SMILES,Efa HMGR inh,dFosB activator,14-3-3 Bad PPI,p47phox inh
Cn1c(SCC(=O)Nc2ccc3c(c2)oc2ccccc23)nnc1-c1ccccc1,0,12,72*[fluorescence artefact?],2
CN(C)C(=O)CN(C)S(=O)(=O)c1ccc(Cl)cc1,2,0,-6,-12
CC1(C)CC(=O)c2cc(C(=O)N3CCN(CCO)CC3)c(=O)n(-c3ccc(Cl)cc3)c2C1,11*,-1,7,-10
CC(/C=C1\SC(=S)N(CCCC(=O)Nc2ccc(C(=O)O)c(O)c2)C1=O)=C\c1ccccc1,-1,/,50,-77
CC1(NC(=O)COc2ccccc2-c2ccccc2)CCS(=O)(=O)C1 (stereo not drawn),6,2,-6,-5
COc1ccc(CC(=O)Nc2ccc(-c3noc(COc4ccccc4C)n3)cc2)cc1,-2,12,3,-18
COc1cccc(C2NC(c3cccc(OC)c3O)C(C)C(=O)C2C)c1O (stereo not drawn),-4,-4,-8,-12
O=C(CNCCO)N1CCc2ccccc21,-5,-1,3,-4
CCn1nc(NC(=O)COC)c2cc3cc(C)ccc3nc21,/,-1,/,/
CCc1ccc(Nc2n[n+](-c3ccccc3)c(-c3ccc(N(CC)CC)cc3)s2)cc1,/,75*,/,/
CCc1ccc(CNC(=O)C(=O)NCCc2ccc(OC)c(OC)c2)cc1,/,10,/,/
CCCCN(C)C(=S)Nc1ccsc1C(=O)OC,-4,7,-5,45*
CC(=O)Nc1ccc(-c2cc(-c3ccccc3)nc(-c3ccccc3)n2)cc1,-9,7,-3,-6
Cc1cc(C)c(O)c(-c2cc(C(=O)Nc3ccc(S(=O)(=O)N4CCOCC4)cc3)[nH]n2)c1,1,23*,-4,-17
OC(CNCC(c1ccc(Cl)cc1Cl)c1c[nH]c2ccccc12)c1ccccc1 (stereo not drawn),-3,83*,-2,-14
COc1ccc(C(c2nnnn2Cc2cccs2)N2CCN(c3ccccc3F)CC2)cc1OC (stereo not drawn),-4,1,83*,-11
O=C1CCCC2=C1C(c1ccncc1)n1c(nc3ccccc31)N2 (stereo not drawn),1,1,0,-5
CC(/C=C1\SC(=S)N(CCC(=O)Nc2ccc(O)cc2)C1=O)=C\c1ccccc1,/,23*,/,/
Cc1ccc(C(=O)OCC(=O)Nc2ccccc2)cc1NC(=O)c1ccco1,0,27*,-3,-6
CCN(CC)CCN(C(=O)CCS(=O)(=O)c1ccccc1)c1nc2cc(OC)c(OC)cc2s1,/,-5,/,/
CSc1[nH]c(=O)c(C(=O)O)cc1C#N,0,-4,71*,-10
C=CCOc1ccc(Br)cc1CNC(C)(C)C,22*,-1,4,7
COc1cc(/C=C2\SC(=O)N(c3ccc(Cl)cc3)C2=O)cc([N+](=O)[O-])c1O,-7,4,93*,-15
CCCC(c1nnnn1Cc1ccccc1)N1CCN(c2ccccc2OC)CC1 (stereo not drawn),0,1,84*,-2
Cc1ccc(NC(=O)CN2C(=O)S/C(=C/c3ccc(-c4cccc(C(=O)O)c4)o3)C2=O)cc1,-2,-11,88*,-23
SMILES,Efa HMGR inh,dFosB activator,14-3-3 Bad PPI,p47phox inh
CC(C)CCNC(=O)CCCn1c(=O)[nH]c2ccc(Br)cc2c1=O,-6,-4,7,-7
Cc1ccc2nc(-c3ccccc3)c(CN3CCN(c4ccccc4F)CC3)n2c1,-5,-4,-18,4
CCN(CC)CCN(C(=O)c1ccc2c(c1)OCCO2)c1nc2c(Cl)cccc2s1,/,-7,/,/
COc1ccc(/C=N/Nc2cc(C)nc3ccc(Br)cc23)cc1,/,62*,/,/
O=C(N/N=C/c1sc(=O)n(Cc2ccc(Br)cc2)c1Cl)c1ccco1,/,35*,/,/
COc1ccc(-c2cc(C(=O)Nc3cccnc3Cl)no2)cc1,/,13,/,/
CCOC(=O)C1CCN(C(=O)c2ccc(CNS(=O)(=O)c3ccc(C)cc3)cc2)CC1,-1,-11,4,33*
Cc1cc2c(C)nc(N/N=C/c3ccc(F)cc3)nc2o1,-6,-8,-3,-12
CCOc1ccc(NC(c2ccccn2)c2oc(CO)cc(=O)c2O)cc1 (stereo not drawn),-3,2,-9,48*
CCCCCc1ccc(-c2cn(Cc3ccc(C)cc3)nn2)cc1,/,1,/,/
O=C(CSc1nc2ccccc2[nH]1)Nc1nc(-c2cccc(Br)c2)cs1,0,1,2,-26
